mut p53 react = mutant p53 pathway re-activators, primary screen, cell-based, SW480, luciferase, single point, HTS. SW480 PUMA-promoter luciferase, p53 mutant reactivation. activation, % at 9.98 µM. hit rate 1.5% among 28,000. AID 624151, 2012; in the data active means activation above about 52%
ID4 binder = binders of human ID4 protein, primary screen, biochemical, small molecule microarray, single point; Flag-ID4 binding, fluorescence F/B; hit rate 1.2% among 31,000; AID 624137, 2012; calls only; call rule not given here;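 further: a binder raises fluorescence above local background on the spot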
Target sequence (P47928 whole entry, looked up): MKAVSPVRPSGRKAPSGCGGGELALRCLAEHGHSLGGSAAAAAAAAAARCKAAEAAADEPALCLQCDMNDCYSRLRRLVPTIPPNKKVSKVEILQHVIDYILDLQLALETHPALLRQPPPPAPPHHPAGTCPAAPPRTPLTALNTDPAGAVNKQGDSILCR
STK33 inh = STK33 kinase inhibitors, primary screen, biochemical, luminescence, ADP-Glo, MBP substrate; Serine/threonine-protein kinase 33 (Homo sapiens), Q9BYT3; inhibition, % at 12.5 µM; hit rate 0.44% among 27,000; in the data active means inhibition above about 20%
NOMO-1 viab = NOMO-1 AML cell viability reduction, primary screen, STK33 inhibitor project, CellTiter-Glo luminescence; NOMO-1 AML viability, 72 h; inhibition, % (no concentration beside the values); hit rate 7.5% among 37,000; in the data active means inhibition above about 80%
* marks the source's active call; other numbers are inactive results; i = inactive; nt = not tested or not shown; + = active, no number. Only a selection was taken, and hits are over-represented in it overall.

SMILES	mut p53 react	ID4 binder	STK33 inh	NOMO-1 viab
CC(Oc1ccccc1)C(=O)Nc1cccc(-c2nnc(-c3ccccc3)o2)c1 (stereo unspecified)	114.1*	i	4.2	26.3
Cc1cccc(OCC(=O)Nc2cccc(-c3nc4ccccc4s3)c2)c1	59.3*	i	1.0	-8.3
C[C@H]1CN([C@@H](C)CO)C(=O)Cc2cc(NC(=O)c3ccncc3)ccc2O[C@H]1CN(C)C(=O)Nc1ccccc1	4.4	i	0.7	-0.1
O=C(CSc1nnc(-c2ccncc2)n1-c1cccc(C(F)(F)F)c1)c1ccc(F)cc1	12.9	i	0.7	1.9
C[C@H](CO)N1C[C@H](C)[C@@H](CN(C)S(C)(=O)=O)Oc2c(NC(=O)CCCCCC(=O)Nc3ccccc3N)cccc2C1=O	nt	nt	nt	25.0
O=C(Cn1c2ccccc2n2nc(-c3cccs3)nc12)c1ccc(Cl)cc1	-37.0	i	6.6	114.7*
O=S(=O)(Cc1ccc(Cl)cc1)CC(O)COc1ccc(F)cc1 (stereo unspecified)	nt	nt	nt	26.0
COc1ccc(CN(C)C[C@H]2Oc3c(NC(=O)Nc4ccc(C(F)(F)F)cc4)cccc3C(=O)N([C@@H](C)CO)C[C@H]2C)cc1	nt	nt	nt	49.9
C[C@@H]1CN([C@@H](C)CO)C(=O)c2cc(NC(=O)Nc3ccc(C(F)(F)F)cc3)ccc2O[C@@H]1CN(C)C(=O)NC1CCCCC1	-54.0	i	0.7	107.4*
OCCCNc1ncnc2scc(-c3ccccc3)c12	-33.6	i	1.7	44.4
OC(CNC1CCCC1)Cn1c2ccccc2c2ccccc21 (stereo unspecified)	-9.4	i	2.2	95.9*
C[C@H](CO)N1C[C@H](C)[C@@H](CN(C)S(=O)(=O)c2ccc(Cl)cc2)Oc2c(NC(=O)c3nc4ccccc4s3)cccc2C1=O	nt	nt	nt	117.3*
C[C@@H]1CN([C@@H](C)CO)C(=O)c2cccc(NC(=O)c3nc4ccccc4s3)c2O[C@@H]1CN(C)S(=O)(=O)c1ccccc1	nt	nt	nt	102.1*
COCCOC(=O)N1C(=O)[C@@]2(c3cc(C#Cc4ccc(OC)cc4)ccc31)[C@H](C(=O)N1CCc3cc(OC)c(OC)cc3C1)[C@H]1C(=O)O[C@H](c3ccccc3)[C@H](c3ccccc3)N1[C@@H]2c1ccccc1OCCO	nt	+	17.8	nt
C[C@@H]1CN([C@@H](C)CO)C(=O)c2cccc(NC(=O)Nc3ccc(C(F)(F)F)cc3)c2O[C@H]1CN(C)C(=O)Nc1ccc(F)cc1	-10.5	i	nt	116.9*
C[C@H]1CN([C@@H](C)CO)C(=O)Cc2cc(NC(=O)Nc3ccc4c(c3)OCO4)ccc2O[C@@H]1CN(C)Cc1ccc(C(=O)Nc2ccccc2N)cc1	nt	nt	nt	-9.0
O=C1O[C@@H](c2ccccc2)[C@@H](c2ccccc2)N2[C@@H](c3ccc(OCCO)cc3)[C@]3(C(=O)Nc4ccc(C#CC5=CCCCC5)cc43)[C@@H](C(=O)N3CCCCCCC3)[C@H]12	nt	i	20.7*	nt
CC(C)NC(=O)Nc1ccc2c(c1)CC(=O)N([C@@H](C)CO)C[C@@H](C)[C@@H](CN(C)Cc1ccc(C(=O)Nc3ccccc3N)cc1)O2	nt	nt	nt	107.3*
CNC[C@H]1Oc2ccc(NC(=O)Nc3ccc4c(c3)OCO4)cc2CC(=O)N([C@@H](C)CO)C[C@@H]1C	2.8	+	-3.0	9.6
Cc1ccc2c(CC(=O)Nc3cccc([N+](=O)[O-])c3)coc2c1C	69.0*	i	3.7	17.0
C[C@H](CO)N1C[C@H](C)[C@@H](CN(C)Cc2ccccc2)Oc2ccc(NC(=O)c3ccncc3)cc2C1=O	nt	nt	nt	16.8
CC(C)NC(=O)Nc1ccc2c(c1)CC(=O)N([C@H](C)CO)C[C@@H](C)[C@@H](CN(C)Cc1ccc(-c3ccccc3)cc1)O2	0.2	i	-4.0	82.1*
Cc1coc(C)c1C(=O)CC1(O)C(=O)N(CCc2ccccc2)c2ccc(Cl)cc21 (stereo unspecified)	-12.9	i	-2.6	88.0*
C[C@H](CO)N1C[C@H](C)[C@H](CN(C)S(=O)(=O)c2ccc(Cl)cc2)Oc2ccc(NC(=O)Nc3ccccc3)cc2CC1=O	nt	nt	nt	110.6*
C[C@@H]1CN([C@@H](C)CO)C(=O)c2cccc(NC(=O)Nc3ccccc3)c2O[C@@H]1CN(C)Cc1ccc(C(=O)Nc2ccccc2N)cc1	nt	nt	nt	140.5*
SMILES	mut p53 react	ID4 binder	STK33 inh	NOMO-1 viab
C[C@@H]1CN([C@H](C)CO)C(=O)c2cccc(NC(=O)c3nc4ccccc4s3)c2O[C@@H]1CN(C)S(=O)(=O)c1ccc(Cl)cc1	nt	nt	nt	64.8
Cc1noc(C)c1NC(=O)Nc1ccc2c(c1)C(=O)N([C@H](C)CO)C[C@H](C)[C@H](CN(C)Cc1ccccc1)OCCCC[C@H](C)O2	2.6	nt	nt	nt
COc1ccc(NC(=O)Cn2nnc(-c3ccccc3Cl)n2)c(OC)c1	-5.4	i	-0.6	11.9
CC(C)c1c(O)ccc2c1CCC1C(C)(C)CCC[C@]21C (stereo partly specified)	nt	nt	3.3	109.0*
C[C@H](CO)N1C[C@H](C)[C@@H](CN(C)Cc2ccc3c(c2)OCO3)Oc2c(NC(=O)CCCCCC(=O)Nc3ccccc3N)cccc2C1=O	nt	nt	nt	123.4*
C[C@H]1CN([C@@H](C)CO)C(=O)Cc2cc(NC(=O)Nc3ccc(F)cc3)ccc2O[C@H]1CN(C)Cc1ccc(-c2ccccc2)cc1	nt	nt	-0.7	110.4*
C[C@@H]1CN([C@@H](C)CO)C(=O)c2cccc(NC(=O)Nc3ccccc3)c2O[C@H]1CN(C)C(=O)Nc1ccc(C(F)(F)F)cc1	nt	nt	nt	43.8
Cc1ccc(S(=O)(=O)Nc2cccc3c2O[C@@H](CN(C)C(=O)Nc2ccc(C(F)(F)F)cc2)[C@@H](C)CN([C@H](C)CO)C3=O)cc1	3.0	nt	nt	34.1
COc1ccc(S(=O)(=O)Nc2ccc(Br)c3cccnc23)c([N+](=O)[O-])c1	-28.1	i	-2.2	127.9*
Cc1cc(C)c(OCCCCNCCO)c(C)c1	-9.0	i	-8.0	-12.6
O=C(Nc1nc(-c2ccccc2)cs1)C12CC3CC(CC(C3)C1)C2	nt	nt	nt	108.3*
O=C(CSc1nc(Nc2ccccc2)nc(N2CCOCC2)n1)Nc1ccccc1Cl	4.8	i	4.1	13.3
C[C@H]1CN([C@@H](C)CO)C(=O)c2cccc(NC(=O)C3CCCCC3)c2O[C@H]1CN(C)S(=O)(=O)c1ccccc1	nt	nt	nt	7.9
C[C@H]1CN([C@@H](C)CO)C(=O)Cc2cc(NC(=O)Nc3ccc(C(F)(F)F)cc3)ccc2O[C@@H]1CN(C)S(=O)(=O)c1ccccc1	nt	nt	0.4	5.1
O=C(CS(=O)c1ccc(C(F)(F)F)cc1[N+](=O)[O-])Oc1ccc(C2CCCCC2)cc1 (stereo unspecified)	15.3	i	-6.4	120.7*
C[C@H](CO)N1C[C@H](C)[C@H](CN(C)Cc2ccc(Oc3ccccc3)cc2)Oc2ccc(NS(=O)(=O)c3ccc(Cl)cc3)cc2CC1=O	nt	nt	2.2	116.4*
CC(NS(=O)(=O)c1ccc(Cl)cc1)C(=O)Nc1cc(Cl)ccc1Oc1ccccc1 (stereo unspecified)	-0.1	i	-0.6	36.6
O=C(Nc1cccnc1)C1CC(c2c(F)cccc2Cl)=NO1 (stereo unspecified)	-13.7	i	-0.3	11.2
NC(=Nc1ccccc1)NC(=O)c1nc(Cl)c(N)nc1N	6.8	i	8.9	119.4*
C[C@H]1CN([C@@H](C)CO)C(=O)Cc2cc(NC(=O)Nc3ccc(C(F)(F)F)cc3)ccc2O[C@@H]1CN(C)C	nt	nt	-2.3	17.9
CC(=O)N[C@H]1C=C[C@H](CC(=O)NCc2ccc(Cl)cc2)O[C@@H]1CO	nt	i	nt	nt
O=C(CN1C(=O)c2ccccc2S1(=O)=O)Nc1cccc(Br)c1	-5.0	i	8.1	5.9

Source: PubChem
